The source made the active and inactive calls.
Key:
[1] = binders of probe aFSTL3 on microarray, primary screen, stem cell growth factor project, biochemical, small-molecule microarray, fluorescence 635/667 (AID 1064); conditions: higher = more signal;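 further: measures binding of the biotinylated anti-FSTL3 antibody to printed compounds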
[2] = binders from COS7 lysate, DM2A8 probe, primary screen, torsin A project, cell lysate, small-molecule microarray, fluorescence 635/667 (AID 1065); conditions: higher = more signal, COS7 lysate expressing mutant human TOR1A
[3] = binders of probe aFGF2 on microarray, primary screen, stem cell growth factor project, biochemical, small-molecule microarray, fluorescence 635/667 (AID 1067); conditions: higher = more signal;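 further: measures binding of biotinylated aFGF2 protein to printed compounds on slides; z-score merges feature fluorescence and signal-to-noise across triplicate slides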
[4] = binders of probe aFGF10 on microarray, primary screen, stem cell growth factor project, biochemical, small-molecule microarray, fluorescence 635/667 (AID 1071); conditions: higher = more signal;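 further: score merges 667 nm spot intensity and signal to noise from triplicate slides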
[5] = molecular target: Neurogenic locus notch homolog protein 2 (Homo sapiens) (UniProt Q04721); assay: Notch2 binders on small-molecule microarrays, primary screen, biochemical, small-molecule microarray, 635 nm fluorescence, stem cell growth factors (AID 1073); conditions: Notch2 binding, higher = more signal
Chain of Neurogenic locus notch homolog protein 2 (Homo sapiens) (Q04721 whole entry, looked up, canonical isoform): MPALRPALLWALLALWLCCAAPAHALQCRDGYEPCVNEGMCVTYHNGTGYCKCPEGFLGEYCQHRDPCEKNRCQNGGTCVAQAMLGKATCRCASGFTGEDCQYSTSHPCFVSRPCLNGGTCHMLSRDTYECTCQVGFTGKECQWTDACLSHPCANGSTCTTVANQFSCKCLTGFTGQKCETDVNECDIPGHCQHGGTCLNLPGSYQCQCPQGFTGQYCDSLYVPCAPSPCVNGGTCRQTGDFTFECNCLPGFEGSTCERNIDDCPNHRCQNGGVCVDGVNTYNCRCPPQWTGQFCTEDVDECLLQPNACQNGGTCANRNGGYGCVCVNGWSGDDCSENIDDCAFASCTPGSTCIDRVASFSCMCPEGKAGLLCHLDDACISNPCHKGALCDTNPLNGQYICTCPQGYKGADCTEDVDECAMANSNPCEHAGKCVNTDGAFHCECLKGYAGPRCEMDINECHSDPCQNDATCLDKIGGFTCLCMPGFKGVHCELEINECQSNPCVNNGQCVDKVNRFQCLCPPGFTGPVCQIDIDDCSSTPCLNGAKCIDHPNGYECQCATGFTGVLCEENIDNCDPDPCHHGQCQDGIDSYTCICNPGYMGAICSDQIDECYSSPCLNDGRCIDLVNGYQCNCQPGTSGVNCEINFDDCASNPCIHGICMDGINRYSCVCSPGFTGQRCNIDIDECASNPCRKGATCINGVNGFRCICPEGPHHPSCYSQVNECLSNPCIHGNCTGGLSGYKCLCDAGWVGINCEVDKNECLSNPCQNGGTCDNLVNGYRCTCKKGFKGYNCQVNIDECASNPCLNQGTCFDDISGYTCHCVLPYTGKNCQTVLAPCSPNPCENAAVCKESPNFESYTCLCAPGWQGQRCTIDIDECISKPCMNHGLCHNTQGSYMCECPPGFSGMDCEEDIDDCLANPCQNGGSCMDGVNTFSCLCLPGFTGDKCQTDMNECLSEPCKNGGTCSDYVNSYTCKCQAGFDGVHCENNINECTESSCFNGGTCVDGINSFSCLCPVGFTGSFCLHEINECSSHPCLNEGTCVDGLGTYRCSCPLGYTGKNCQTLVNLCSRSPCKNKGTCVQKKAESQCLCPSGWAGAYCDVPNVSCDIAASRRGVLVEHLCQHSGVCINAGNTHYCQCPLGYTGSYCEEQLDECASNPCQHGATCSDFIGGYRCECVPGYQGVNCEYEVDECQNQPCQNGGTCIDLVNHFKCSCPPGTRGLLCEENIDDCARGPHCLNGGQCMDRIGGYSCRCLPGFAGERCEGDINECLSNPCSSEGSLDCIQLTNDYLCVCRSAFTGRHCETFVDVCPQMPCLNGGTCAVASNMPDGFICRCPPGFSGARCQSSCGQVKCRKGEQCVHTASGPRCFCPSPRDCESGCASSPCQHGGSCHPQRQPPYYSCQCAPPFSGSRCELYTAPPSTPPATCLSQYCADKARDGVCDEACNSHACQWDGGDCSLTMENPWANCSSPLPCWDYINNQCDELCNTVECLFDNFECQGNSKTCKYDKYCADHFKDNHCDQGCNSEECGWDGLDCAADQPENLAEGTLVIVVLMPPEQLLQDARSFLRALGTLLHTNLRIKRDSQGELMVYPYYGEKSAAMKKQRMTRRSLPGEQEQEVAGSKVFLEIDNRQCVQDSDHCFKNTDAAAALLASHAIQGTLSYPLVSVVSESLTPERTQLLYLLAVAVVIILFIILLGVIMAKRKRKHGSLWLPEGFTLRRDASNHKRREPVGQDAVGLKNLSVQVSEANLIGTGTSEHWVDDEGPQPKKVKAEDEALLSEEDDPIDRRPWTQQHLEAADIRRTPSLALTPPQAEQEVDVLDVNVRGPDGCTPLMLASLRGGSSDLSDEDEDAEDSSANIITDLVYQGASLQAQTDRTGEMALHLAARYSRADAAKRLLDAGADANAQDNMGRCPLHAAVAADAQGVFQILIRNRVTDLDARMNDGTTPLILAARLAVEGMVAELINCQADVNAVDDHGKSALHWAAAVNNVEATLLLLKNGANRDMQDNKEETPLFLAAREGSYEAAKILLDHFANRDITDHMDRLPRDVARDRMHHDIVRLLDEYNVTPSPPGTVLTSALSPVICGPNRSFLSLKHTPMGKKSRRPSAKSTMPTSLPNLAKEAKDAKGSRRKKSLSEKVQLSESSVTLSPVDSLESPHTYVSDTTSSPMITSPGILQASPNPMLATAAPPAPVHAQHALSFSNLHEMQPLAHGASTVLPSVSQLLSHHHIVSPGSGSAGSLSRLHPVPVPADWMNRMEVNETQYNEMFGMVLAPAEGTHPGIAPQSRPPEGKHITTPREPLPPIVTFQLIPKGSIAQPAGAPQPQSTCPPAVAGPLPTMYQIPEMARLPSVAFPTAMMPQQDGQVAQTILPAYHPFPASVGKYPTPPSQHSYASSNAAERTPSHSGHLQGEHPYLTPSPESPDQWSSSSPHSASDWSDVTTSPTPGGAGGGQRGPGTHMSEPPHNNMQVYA

[6] = molecular target: Pro-neuregulin-1, membrane-bound isoform (Homo sapiens) (UniProt Q02297); assay: NRG1 binders on small-molecule microarrays, primary screen, psychiatric disease protein project, biochemical, small-molecule microarray, fluorescence 635/667 (AID 1075); conditions: NRG1 binding, 635 nm fluorescence, higher = more signal;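 further: score combines 667 nm spot fluorescence with signal to noise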
Chain of Pro-neuregulin-1, membrane-bound isoform (Homo sapiens) (Q02297 whole entry, looked up, the tested form may be a part, canonical isoform): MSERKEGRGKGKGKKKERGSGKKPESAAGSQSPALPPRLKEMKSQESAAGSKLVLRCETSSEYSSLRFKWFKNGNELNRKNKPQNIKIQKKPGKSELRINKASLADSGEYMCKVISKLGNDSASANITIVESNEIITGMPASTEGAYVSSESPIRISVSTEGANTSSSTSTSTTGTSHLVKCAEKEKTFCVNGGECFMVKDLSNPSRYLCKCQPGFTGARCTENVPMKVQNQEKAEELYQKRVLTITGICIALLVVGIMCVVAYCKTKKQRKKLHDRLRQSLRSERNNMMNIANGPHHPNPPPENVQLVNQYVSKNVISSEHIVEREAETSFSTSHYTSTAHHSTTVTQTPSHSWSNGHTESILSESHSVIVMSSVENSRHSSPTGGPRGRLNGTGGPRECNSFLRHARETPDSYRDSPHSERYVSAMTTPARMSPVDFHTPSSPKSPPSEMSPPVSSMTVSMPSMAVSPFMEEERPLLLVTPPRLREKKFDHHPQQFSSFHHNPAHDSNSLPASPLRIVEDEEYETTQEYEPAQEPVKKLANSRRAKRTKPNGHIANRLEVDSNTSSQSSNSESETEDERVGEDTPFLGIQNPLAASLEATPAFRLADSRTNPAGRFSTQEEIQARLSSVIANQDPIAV

[7] = system: Neuregulin-1 EGF-like domain; assay: binders of neuregulin-1 EGF-like domain, primary screen, biochemical, small-molecule microarray, 635 nm fluorescence (AID 1081); conditions: small-molecule microarray binding, higher = more signal;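 further: binding of the protein to compounds printed on small-molecule microarray slides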
[8] = FRG1 promoter luciferase signal modulators, primary screen, FRG1 inhibition for FSHD, cell-based, C2C12 myotubes, firefly/Renilla luciferase, luminescence (AID 1084); conditions: higher = more signal, called active from +8 up or from −8 down
[9] = binders of probe aFST on microarray, primary screen, stem cell growth factor project, biochemical, small-molecule microarray, fluorescence 635/667 (AID 1086); conditions: higher = more signal;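 further: score merges 667 nm fluorescence with signal-to-noise of each printed compound spot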
[10] = binders of probe aHhip on microarray, primary screen, stem cell growth factor project, biochemical, small-molecule microarray, fluorescence 635/667 (AID 1087); conditions: higher = more signal;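 further: score merges spot fluorescence at 667nm with spot signal to noise ratio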
[11] = system: PRMT1 (protein arginine N-methyltransferase 1); assay: PRMT1 binders on small-molecule microarrays, primary screen, biochemical, small-molecule microarray, 635 nm fluorescence (AID 1088); conditions: small-molecule microarray binding, higher = more signal;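 further: binding of Prmt1 protein to compounds spotted on small-molecule microarray slides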
[12] = yeast growth modulation, basal conditions, primary screen, YJM789 clinical isolate, OD600, 24 h (AID 1089);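 further: growth of clinical yeast isolate S. cerevisiae YJM 789 seeded 1000 cells per well; test concentration not given here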; conditions: S. cerevisiae YJM789 growth, higher = more signal, called active from +8 up or from −8 down
[13] = fission yeast growth modulation, primary screen, strain 972, OD600, 24 h, no modulator (AID 1090);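 further: basal condition with compound alone and no growth modifier present; test concentration not given here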; conditions: S. pombe 972 growth, higher = more signal, called active from +8 up or from −8 down
[14] = S. cerevisiae growth modulation with rapamycin, primary screen, strain BY4716, OD600, 96 h (AID 1091); conditions: higher = more signal, called active from +8 up or from −8 down; further: test concentration not given here
[15] = molecular target: Torsin-1A-interacting protein 2 (Homo sapiens) (UniProt Q8NFQ8); assay: LULL1 binders on small-molecule microarray, primary screen, cell lysate, human LULL1 lysate, 635/667 nm fluorescence (AID 1092); conditions: hLULL1 lysate binding, 635 nm fluorescence, higher = more signal;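 further: probe is lysate of COS7 cells overexpressing human LULL1; score merges per-feature 667 nm fluorescence with signal-to-noise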
Chain of Torsin-1A-interacting protein 2 (Homo sapiens) (Q8NFQ8 whole entry, looked up): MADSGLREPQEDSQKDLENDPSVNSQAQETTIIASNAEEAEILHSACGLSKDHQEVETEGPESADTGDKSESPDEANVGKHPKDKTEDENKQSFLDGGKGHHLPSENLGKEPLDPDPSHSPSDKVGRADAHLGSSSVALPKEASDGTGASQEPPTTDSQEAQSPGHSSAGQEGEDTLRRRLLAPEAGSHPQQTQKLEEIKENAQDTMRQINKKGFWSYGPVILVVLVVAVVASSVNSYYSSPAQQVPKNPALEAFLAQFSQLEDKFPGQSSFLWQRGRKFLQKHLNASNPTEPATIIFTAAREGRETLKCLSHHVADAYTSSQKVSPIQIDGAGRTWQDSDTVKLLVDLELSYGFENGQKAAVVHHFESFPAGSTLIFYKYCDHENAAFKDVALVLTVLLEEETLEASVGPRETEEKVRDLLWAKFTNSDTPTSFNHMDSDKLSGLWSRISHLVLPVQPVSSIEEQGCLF

[16] = E. coli growth modulation, two-sided OD650, primary screen, E. coli filamentation project, strain DRC41, 24 h (AID 1093); conditions: OD650, 24 h, higher = more signal, called active from +8 up or from −8 down;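 further: MC1000 strain lacking acrAB efflux and sulA so SOS filamentation is blocked; test concentration not given here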
[17] = small-molecule microarray binders of probe aLefty2, primary screen, biochemical, biotinylated probe, 635/667 nm fluorescence (AID 1094); conditions: higher = more signal;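 further: score merges spot fluorescence near 667 nm with spot signal-to-noise ratio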
[18] = system: Noggin (protein binding on small-molecule microarray); assay: Noggin binders on small-molecule microarray, primary screen, biochemical, 635/667 nm fluorescence (AID 1095); conditions: 635 nm fluorescence, higher = more signal;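 further: score merges 667 nm feature fluorescence with signal to noise over triplicate slides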
[19] = molecular target: Neurogenic locus notch homolog protein 3 (Homo sapiens) (UniProt Q9UM47); assay: NOTCH3 binders on small-molecule microarray, primary screen, biochemical, 635/667 nm fluorescence (AID 1096); conditions: NOTCH3 binding, 635 nm fluorescence, higher = more signal
[20] = small-molecule microarray binders of probe aEGFR, primary screen, biochemical, biotinylated probe, 635/667 nm fluorescence (AID 1097); conditions: higher = more signal;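 further: probe is a biotinylated anti-EGFR antibody binding compounds printed on slides; score combines fluorescence near 667 nm and signal to noise of each spot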

Row | Structure (SMILES) | composite z-score [1] | composite z-score [2] | composite z-score [3] | composite z-score [4] | composite z-score [5] | composite z-score [6] | composite z-score [7] | z-score [8] | composite z-score [9] | composite z-score [10] | composite z-score [11] | z-score [12] | z-score [13] | z-score [14] | composite z-score [15] | z-score [16] | composite z-score [17] | composite z-score [18] | composite z-score [19] | composite z-score [20]
1 | C=CCOC(=O)[C@@H]1[C@H]2C(=O)O[C@H](c3ccccc3)[C@H](c3ccccc3)N2[C@H](c2ccc(OCCOC(=O)[C@@H]3C[C@@H]4C(=O)N5CCC[C@H]5C(=O)N4[C@@H]3c3cccc(OCCO)c3)cc2)[C@@]12C(=O)Nc1ccc(I)cc12 | -0.396 | 0.313 | -0.0927 | 0.0951 | 0.115 | 0.311 | 1.17 | 0.184 (inactive) | 0.252 | -0.236 | 1.55 | 0.581 (inactive) | 1.05 (inactive) | 2.18 (inactive) | 2.49 | 0.949 (inactive) | -0.0756 | 1.9 | 1.11 | -0.0387
2 | COC(=O)[C@@]1(Cc2ccc(OC)cc2)[C@H]2c3cc(C(=O)N(C)C)n(CCF)c3C[C@H]2CN1C(=O)c1ccccc1 | 0.999 | 0.245 | 0.0398 | 0.419 | 1.66 | 1.97 | 1.33 | -1.11 (inactive) | 0.98 | 0.31 | 0.574 | 0.215 (inactive) | 1.25 (inactive) | 0.167 (inactive) | 3.24 | -0.0418 (inactive) | 0.411 | 0.296 | 1.02 | 0.0986
3 | [N-]=[N+]=Nc1ccccc1[C@H]1OC(c2ccc(OCCCO)cc2)=N[C@@]1(Cc1ccccc1)C(=O)NCc1ccccc1 | -0.274 | -0.357 | 0.0722 | 0.639 | 1.12 | 0.883 | 0.567 | -1.55 (inactive) | 0.686 | 0.0373 | 1.57 | -2.78 (inactive) | -2.1 (inactive) | 1.12 (inactive) | 2.79 | 1.81 (inactive) | -0.0192 | 0.641 | 1.04 | -0.0066
4 | CC(C)(C)OC(=O)CC[C@@]1(C(=O)N2CCCCC2)N=C(c2ccc(OCCCO)cc2)O[C@@H]1c1ccccc1N=[N+]=[N-] | 0.358 | 0.805 | 0.147 | 1.03 | 1.66 | 1.89 | 1.41 | -1.88 (inactive) | 1.34 | -0.0237 | 1.53 | -0.336 (inactive) | -0.029 (inactive) | -0.183 (inactive) | 3.49 | 1.11 (inactive) | 0.253 | 0.369 | 1.03 | 0.208
5 | C=CC[C@]1(C(=O)N(C)C)N=C(c2ccc(OCCCO)cc2)O[C@H]1c1ccccc1 | 0.334 | 0.184 | 0.229 | 1.14 | 0.353 | 1.85 | 1.34 | 2.28 (inactive) | 0.463 | 0.064 | 1.43 | -1.76 (inactive) | -3.16 (inactive) | -0.979 (inactive) | 3.59 | 0.896 (inactive) | 0.0158 | 0.364 | 1.14 | -0.0512
6 | CCOc1cc(C(O)C2C=CC3C(=O)NC(=O)C3N2Nc2ccccn2)ccc1O (stereo not given) | -0.373 | 0.123 | -0.0094 | 0.458 | 0.257 | 0.18 | 0.117 | -0.027 (inactive) | 0.0771 | -0.132 | -0.0438 | 0.128 (inactive) | 1.33 (inactive) | -0.0339 (inactive) | 0.394 | -0.977 (inactive) | -0.0708 | 0.195 | 0.0082 | -0.0947
7 | C[C@]12C(=O)N(CCCCCO)[C@@H]3C(=O)N(c4ccc(Cl)cc4)CC=CC31O[C@@H]1/C=C\CCCOC(=O)C12 (stereo not given in full) | 0.302 | -1.54 | -0.221 | -1.14 | -0.76 | -0.254 | 0.655 | 0.803 (inactive) | -0.733 | -0.28 | -1.37 | -0.299 (inactive) | -1.14 (inactive) | -0.637 (inactive) | -1.43 | -1.25 (inactive) | -0.0986 | -0.757 | -0.0346 | -0.172
8 | O=C(Nc1cc(Br)ccc1C(=O)NCc1cccc(O)c1)c1ccccc1 | -0.0036 | 0.296 | -0.0144 | 0.478 | 0.708 | 1.95 | 1.15 | -1.07 (inactive) | 0.395 | -0.318 | 1.45 | 1.06 (inactive) | -2.4 (inactive) | 0.537 (inactive) | 2.5 | 2.81 (inactive) | -0.0291 | -0.0072 | 0.275 | -0.0947
9 | C[C@]12C(=O)N(CCCO)[C@@H]3C(=O)N(c4ccc(Cl)cc4)CC=CC31O[C@@H]1/C=C\CCCOC(=O)C12 (stereo not given in full) | -0.157 | -0.549 | -0.0895 | -0.512 | -1.37 | -0.0724 | 1.13 | 1.43 (inactive) | -0.67 | -0.363 | 0.868 | -1.65 (inactive) | -1.51 (inactive) | -0.488 (inactive) | 3.16 | -0.298 (inactive) | -0.262 | -0.441 | -0.123 | -0.261
10 | CC(=O)NCCCC[C@@H]1NC(=O)[C@H]2C[C@@H](C(=O)NCCCCCN)[C@@H](c3cccc(OCCO)c3)N2C1=O | -0.0485 | 0.107 | 0.0661 | 0.792 | 0.831 | 1.09 | 0.581 | -0.549 (inactive) | 0.547 | 0.758 | 0.907 | -1.51 (inactive) | -0.0234 (inactive) | -0.883 (inactive) | 2.23 | 1.56 (inactive) | -0.097 | 0.559 | 0.275 | -0.0155
